In all, about 68,000 compounds went through this assay and about 2,700 (4%) showed an effect of 50% or more. For the sample, strong results were picked, then their nearest neighbours and some compounds at random.
test system: Plasmodium berghei; experiment: Screen against P. berghei liver stage (PbLuc), transformed with Luciferase, at 2uM; format: functional, HepG2; settings: tested at 2 uM

Structure (SMILES) | INHIBITION [%]
CCn1ccc(NC(=O)C2CCC(=O)N2Cc2ccc(C)o2)n1 (configuration not stated) | 45.14
Cc1cnc(NC(=O)c2ccc(C3CCCN3CC(C)C)s2)s1 (configuration not stated) | 24.36
Cc1cnn(CC(C)NCc2nc(-c3cccnc3)no2)c1 (configuration not stated) | -36.24
COc1ccc(CNC(=O)NC2CCN(CC3CCCC3)CC2)cn1 | -17.01
Cc1ccc(CS(=O)(=O)CC(=O)NCc2ccccc2F)cc1 | 26.74
CCCSc1ccccc1NC(=O)N1CCC(N2CCSCC2)CC1 | 27.05
CCCC(N)CNS(=O)(=O)Cc1cccc(C#N)c1 (configuration not stated) | 22.07
COc1ccc(Cl)cc1CC(=O)NS(=O)(=O)c1ccc(C(N)=O)cc1 | 58.96
c1csc(-c2nc(CN3CCOC(Cn4cccn4)C3)co2)c1 (configuration not stated) | -25.44
Cn1cc(C2CCCN2C(=O)COCCc2ccccc2)cn1 (configuration not stated) | 50.76
CN(Cc1nc(CC2CC2)no1)CC1Cc2ccccc2O1 (configuration not stated) | 44.37
CCS(=O)(=O)N1CCc2c(cccc2NCc2nc(C)c(C)o2)C1 | -23.97
COCCN1CCOCC12CCN(C(=O)c1cccnc1)CC2 | 0.91
CC[C@@H]1N(CC2CCC2)CCC[C@]12CCC(=O)N2Cc1ccncc1 | 12.28
Cc1nn(C)c(N2CCOCC2)c1CNCC1CCN(C2CC2)C1 (configuration not stated) | 59.03
Cc1cc(C)n(CCC2CC(=O)Nc3cc(O)c(C)cc32)n1 (configuration not stated) | -32.52
COc1ccc(C(=O)N2CCC(Nc3cccnn3)CC2)c(F)c1 | -33.22
CS(=O)(=O)NCc1cnc2n1CCN(Cc1ccsc1)CC2 | -75.39
O=C([C@@H]1COC[C@H]2CN(C3CCCC3)C[C@H]21)N1CCC(F)CC1 | 9.45
O=c1cc(Cn2ccnc2)nc2n1CCCN(Cc1ccco1)C2 | -0.18
Cc1nc(C)n(CC2CN(c3ccc(C#N)cn3)CCO2)n1 (configuration not stated) | -16.42
c1ncn(CC2CN(CCCOc3ccc4c(c3)OCO4)CCO2)n1 (configuration not stated) | 53.98
O=C(Nc1cccc(CNCc2cccs2)c1)C1CC1 | 62.82

Structure (SMILES) | INHIBITION [%]
O=C([C@H]1C[C@H]2OCC[C@H]2N(CC2CC2)C1)N1CCCCO1 | -11.4
CN(C)c1nc2c(c(=O)[nH]1)CCN(C(=O)c1c[nH]c(=O)c(Cl)c1)C2 | 33.9
COCCN(C(=O)c1cc(C)no1)c1ccc(C#N)cc1 | -43.03
CC(C)NC(=O)N1CCC2(CC1)[C@@H]1CN(C(=O)N(C)C)C[C@@H]1C(=O)N2C | 24.36
FC(F)(F)c1cccc(OC2CCN(Cc3c[nH]cn3)CC2)c1 | -6.65
COc1cn(-c2ccccc2)nc1C(=O)NCCCN1CCCC(C)C1 (configuration not stated) | 20.11
O=C(Cn1ccc(C(=O)O)n1)Nc1c(Cl)cccc1Cl | 25.07
Cc1ccc(CN2CC[C@H]3CO[C@H](CN4CCCC4)[C@H]3C2)o1 | 50.85
CSc1ccc(NCC(=O)NCC2CC2)cc1F | 55.66
CCC(C)NC(=O)c1cccc(CNCc2csc(C(C)C)n2)c1 (configuration not stated) | -21.15
CC[C@@H]1N(Cc2nccs2)CCC[C@]12CCC(=O)N2CCOC | 65.26
Cc1ccccc1N1CCN(C(=O)CCc2nncn2C)C(C)C1 (configuration not stated) | -38.81
CCNC(=O)N1CCC(NC(=O)NCCc2cc(F)cc(F)c2)C1 (configuration not stated) | 24.82
O=C([C@H]1C[C@H]2OCC[C@H]2N(CC2CCOCC2)C1)N1CCCC1 | 58.93
CSc1ccc(C(=O)C2CCCN(C(=O)CCn3cnnn3)C2)cc1 (configuration not stated) | 35.13
CN1C(=O)C2(CCNCC2)c2cc(F)ccc21 | 37.75
CCS(=O)(=O)Nc1ccc2[nH]c(C3CCC3)nc2c1 | 74.44
O=C(c1ccc(Cl)cc1)N1CCC(N2CCCNC2=O)CC1 | 27.54
CCC1=N[C@@]2(CC[C@@H]3CN(Cc4ccc(F)cc4)C[C@@H]32)C(=O)N1C | -22.23
Cc1nc(C)c(C(C)NCc2c(C)nn(C)c2N(C)C)s1 (configuration not stated) | -30.49
COc1c(CNCCNC(=O)c2ccccc2F)c(C)nn1C | 67.69
CN(C)C(=O)CN1CCC2(CCN(S(C)(=O)=O)CC2)C1=O | 39.73
CCC(C(=O)N(C)Cc1cc(COC)[nH]n1)n1cccn1 (configuration not stated) | 19.12

Structure (SMILES) | INHIBITION [%]
CC1(C(=O)NCc2ccsc2)CCOCC1 | 5.75
COCc1cccc(CNC(=O)c2c(C)noc2C(C)C)c1 | 49.9
CC(CCc1ccco1)NC(=O)Nc1cc(C(F)(F)F)c[nH]c1=O (configuration not stated) | 57.95
Cc1ccc(CN2CCc3ncnc(-c4cccnc4)c3CC2)o1 | 18.57
CCS(=O)(=O)N1Cc2c(Cn3ccnc3)nn(C(C)C)c2C1 | 3.72
Cc1cc(C)nc(N2CCOC(C)(C(=O)N(C)C)C2)n1 (configuration not stated) | 19
COc1cccn(CC(=O)N(C)CCC2CCOCC2)c1=O | 69.67
O=C1CCCN1CCCNCc1cc(O)c2cccc(Cl)c2n1 | -15.85
Cc1cc(C)n(-c2nc(C(=O)NCCN3CCC(C)CC3)cs2)n1 | -39.93
CN(C)Cc1cnc2n1CCN(C(=O)C1CC=CC1)CC2 | 46.27
Cn1c(C2CC2)nc2c1CCN(CCOc1ccc(C#N)cc1)C2 | 55.52
CCOc1ccccc1CNC(=O)NCC(c1cnn(C)c1)N(C)C (configuration not stated) | 71.95
Cc1ccccc1C(=O)Nc1cnn(CC(=O)NC2CCCC2)c1 | -24.24
CCOCC(O)CN1CCN(C(=O)Cc2ccc3c(c2)CCC3)CC1 (configuration not stated) | 24.88
CCC(NC(=O)C1CCN(S(C)(=O)=O)CC1)c1ccc(OC)cc1 (configuration not stated) | 19.7
CC(C)c1nn(C)c(N(C)C)c1CNCc1cccc(CN(C)C)c1 | -36.7
N#CCCN(C(=O)CN1CCCC1c1ccsc1)c1ccccc1 (configuration not stated) | -37.2
c1ccc(CN2CCC(CCNc3ncnc4c3CCNCC4)C2)cc1 (configuration not stated) | 31.3
Cc1ncc(CN2CCC(O)(c3ccccc3F)CC2)cn1 | 4.19
CC(Cn1cccn1)NCc1nc(-c2cccc(Cl)c2)no1 (configuration not stated) | 73.05
Cc1nn(C)c(N(C)C)c1CNCc1ccccc1Cn1cccn1 | -40.27
